A selection: hits, their analogues and other compounds. The true share with any hit is near 21%.
Pf growth 48h – P. falciparum growth inhibition at 48 hours (one generation); Potency, µM (highest dose often 28.7 µM), for the others: top-dose activity change, negative = inhibition, actives largely listed as inhibitors; actives 5.9% (n = 310,000); P. falciparum luciferase growth in erythrocytes, 48 h; AID 504832; also: potency is read from the fitted curve at half-maximal effect; % is scaled to controls: 0 for no effect and ±100 for the full control effect
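A one-generation exposure of luciferase-tagged malaria parasites in RPMI 1640/Albumax erythrocyte culture, 37 C and 5% CO2. Inhibition is inferred from decreased luminescence after adding detection reagent.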
Pf growth 96h – P. falciparum growth inhibition at 96 hour, primary screen for plastid delayed-death inhibitors. Potency, µM (titrated, usually from 28.7 µM), without a hit: top-dose activity change, negative = inhibition, usual class: inhibitors. AID 504834. P. falciparum luciferase reporter growth, 96 h. actives 6.9% (n = 320,000); also: potency is read from the fitted curve at half-maximal effect; % is scaled to controls: 0 for no effect and ±100 for the full control effect
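Luminescence readout: decreased luciferase signal marks inhibited growth of reporter-expressing P. falciparum in infected red cells (2% hematocrit, 0.05% parasitemia final), exposed to compound two generations (96 h, 37 C, 5% CO2).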
HCV inhibitor – HCV inhibition. Potency, µM (top dose mostly 41.8 µM), without a hit: top-dose activity change, negative = inhibition, usual class: inhibitors. Huh7.5.1 HCVcc-Cre infection, luciferase reporter, 44 h. actives 3.4% (n = 340,000). AID 651820; also: potency is read from the fitted curve at half-maximal effect; % is scaled to controls: 0 for no effect and ±100 for the full control effect
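Compounds are dispensed onto cells plated 4 h earlier at 1,000 per well, with HCVcc-Cre virus (about 0.5 moi) added next. Following 44 h of culture, luminescent signal is measured for 15 sec after 15 min with substrate at room temperature.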
Shiga toxin inh – blocks Shiga toxin action in Vero cells; Vero cells, Shiga toxin protein synthesis inhibition reporter; actives 9.2% (n = 290,000); inhibition, % at 38.7 µM; in the data active = inhibition mostly above about 28%, no sharp cut-off; inactive = mostly below about 43%; also: 0% is about no effect
AMA1 RON2 block – AMA1-RON2 (P. falciparum) interaction inhibition. AlphaScreen AMA1-biotinylated RON2 peptide binding. Potency, µM (titrated, usually from 58.2 µM), for the others: at the highest dose activity change, negative = inhibition, actives largely listed as inhibitors. actives 0.2% (n = 360,000);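 also: potency is read from the fitted curve at half-maximal effect; 0% = vehicle wells and -100% = peptide control; nearly all actives have a fitted effect of over 45% in size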
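AMA1 (3D7) with his tag at 25 nM final met compounds first, then biotinylated RON2 peptide at 25 nM; detection used donor plus acceptor beads, 10 µg/mL apiece, read by AlphaScreen after 30 min at room temperature.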
Cycloheximide cs – counter-screen for Shiga toxin inhibitors: cycloheximide protein synthesis inhibition; cell reporter, cycloheximide protein synthesis inhibition counterscreen; max response, %; actives 12% (n = 300,000); AID 2314; in the data active = max response mostly above about 13%, no sharp cut-off; inactive = mostly below about 14%; also: read at 38.3 µM for the half of the compounds with a filed dose; 0% is about no effect
* marks the source's active call; other numbers are inactive results; i = inactive; ? = inconclusive; nt = no result shown. Unless noted, calls follow the shape of the dose curve; as a rule, active = well fitted curve in the direction sought with a large enough effect; inconclusive = small, poorly fitted or top-dose-only effect, or another doubt; inactive = no such curve, though single readings can be large; an effect the other way counts as inactive or inconclusive.

SMILES | Pf growth 48h | Pf growth 96h | HCV inhibitor | Shiga toxin inh | AMA1 RON2 block | Cycloheximide cs
CCS(=O)(=O)N1CCC(C(=O)Oc2ccc(Cl)cc2)CC1 | 1% | 3% | 0% | -3 | 3% | -3
COc1cccc(CC2(CO)CCCN(Cc3ccccc3Cl)C2)c1 (stereo not given) | 21% | 10µM* | ? | -4 | 0% | -3
CC(C)CCN1CCN(C2CCN(c3ccc4c(c3)OCO4)CC2)CC1CCO (stereo not given) | 15% | ? | 5% | -8 | -2% | 1
CC(C)c1ccc(C(C(=O)NC2CCCC2)N(C(=O)c2csnn2)C2CC2)cc1 (stereo not given) | ? | ? | -4% | -8 | 7% | -5
O=C(N/N=C/c1ccc(N2CCOCC2)cc1)c1cccs1 | 143% | 72% | -20% | 79* | -8% | 39*
COc1cc(/C=N/Nc2ccc(Cl)c(C(=O)O)c2)ccc1OC(=O)c1cccs1 | i | 49% | 3% | 47 | 5% | 14
CCOC(=O)c1ccc(N2CCOCC2)c(NC(=O)c2ccc3c(c2)OCO3)c1 | ? | ? | 1% | -4 | 6% | -1
CC(=O)Nc1cc(OC(C)=O)c2nonc2c1OC(C)=O | 10µM* | 5% | ? | -18 | 7% | -2
O=C(/C=C\c1ccccc1)Nc1nccs1 | 97% | 64% | 25% | 59* | -5% | 39*
COc1ccc(OCCOc2ccc(C)nc2[N+](=O)[O-])cc1 | 157% | 110% | -12% | 93* | 7% | 49*
Cc1cccnc1NC(=S)Nc1ccc(Br)cc1Cl | 288% | ? | ? | 126* | 61% | 79*
C/C(=N\NC(=S)Nc1c(C)cccc1C)c1cc2ccccc2o1 | ? | 12µM* | ? | -9 | 24% | -2
CCN1CCN(c2ccc(S(=O)(=O)N3CCCCC3)cc2NC(=O)/C=C/c2ccc(F)cc2)CC1 | 10µM* | ? | ? | nt | -21% | nt
Cc1ccc(SCC(=O)OCc2csc(CC(=O)Nc3ccccc3C)n2)cc1C | ? | -23% | 0% | nt | 55% | nt
CCOc1ccc(S(=O)(=O)NCc2ccc(F)cc2)c2cccnc12 | 0% | 6.6µM* | -3% | 5 | 13% | 11
CN(C)C(CNC(=O)c1cc(S(=O)(=O)N2CCOCC2)ccc1F)c1cccs1 (stereo not given) | nt | nt | 5% | nt | -3% | nt
CCOC(=O)c1c(/N=C/N(C)C)sc(/C=N/Nc2ccccc2)c1-c1ccccc1 | 15µM* | 10µM* | ? | 9 | 3% | 0
CCc1ccc(-c2cc(C(=O)Nn3cnnc3)c3ccccc3n2)cc1 | nt | ? | 11% | -22 | 0% | -3
Clc1ccc(-c2nnc3sc(-c4ccccn4)nn23)cc1 | 26% | nt | nt | 18 | nt | -2
Cc1cccc(Nc2nc(N)c([N+](=O)[O-])c(N3CCN(C)CC3)n2)c1 | ? | ? | ? | 10 | 2% | -1
COc1ccc(-n2c(SCC(=O)Nc3ccccc3)nnc2-c2ccc(NS(=O)(=O)c3ccc(C)cc3)cc2)cc1 | nt | 3.3µM* | ? | 50 | 12% | -1
COC(=O)C1CC(O)C(O)C(O)C1 (stereo not given) | nt | nt | 15% | nt | 0% | nt
N#Cc1ccc2[nH]c(CO)c(-c3ccccc3)c2c1 | 30% | 21% | ? | -7 | -3% | -4
O=C(N/N=C/c1ccccc1F)c1ccccc1OCc1ccccc1 | ? | 10% | 10µM* | 75* | 6% | 20*
C#CCOCCOCCOCCNc1nc(N2CCN(C(=O)Cn3cc(CC(C)O)nn3)CC2)nc(N2CCN(C(=O)[C@H](CCCCN)n3cc(CCC(=O)O)nn3)CC2)n1 (stereo not given in full) | 21% | -1% | 14% | -14 | -4% | -3
Cc1ccc(CONC(=O)c2ccc(OC(F)F)cc2)cc1 | 16% | 55% | -21% | 69* | -5% | 24*
O=C(NCCN1CCOCC1)c1cc(-c2ccc(Cl)c(Cl)c2)on1 | 5% | 30% | 4% | -7 | 7% | -4
NC(=O)COC(=O)c1sc2ccccc2c1Cl | 24% | 0% | 20% | 12 | 14% | 12
CC(C)N(C)c1ncnc2c1ncn2[C@H]1CN(Cc2ccc(F)cc2)C[C@@H](CO)O1 | nt | nt | nt | nt | 2% | nt

From PubChem
